UGM FP inh = blocks M. tuberculosis UGM enzyme. purified UGM, fluorescence polarization probe displacement. inhibition, % at 10 µM. 320,000 compounds, 0.06% hits; in the data active = inhibition above about 10%, passing the limit was not always enough; inconclusive = no clear call, values can overlap the other calls
RecA splice inh = inhibitors of M. tuberculosis RecA intein splicing. 290,000 compounds, 0.75% hits. inhibition, % (test concentration not listed). AID 2221. cell-free RecA intein splicing, fluorescence; in the data active = inhibition above about 30%; inconclusive = no clear call, values can overlap the other calls;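 note: 0% = vehicle wells and 100% = reference inhibitor control wells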
Rv3671c inh = inhibits the M. tuberculosis serine protease Rv3671c; inhibition, % at 5.96 µM; AID 2606; P9WHR9; 320,000 compounds, 0.048% hits; in the data active = inhibition above about 38%;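 note: extracellular domain of Rv3671c used as enzyme; 0% = enzyme with DMSO and 100% = no enzyme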
Target sequence (P9WHR9 whole entry, looked up, the tested form may be a part): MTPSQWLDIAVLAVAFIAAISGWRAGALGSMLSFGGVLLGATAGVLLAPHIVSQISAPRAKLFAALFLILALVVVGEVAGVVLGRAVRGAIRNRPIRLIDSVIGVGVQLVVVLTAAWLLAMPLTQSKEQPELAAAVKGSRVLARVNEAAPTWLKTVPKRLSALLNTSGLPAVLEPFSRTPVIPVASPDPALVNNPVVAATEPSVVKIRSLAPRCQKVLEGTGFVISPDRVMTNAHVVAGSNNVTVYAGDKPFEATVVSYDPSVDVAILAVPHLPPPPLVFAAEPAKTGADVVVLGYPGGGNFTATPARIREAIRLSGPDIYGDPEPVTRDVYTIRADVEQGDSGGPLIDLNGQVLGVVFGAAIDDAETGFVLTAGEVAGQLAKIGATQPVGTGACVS
Mtb bLac sens = beta-lactam sensitization of Mtb H37Rv; AID 434955; M. tuberculosis H37Rv growth with meropenem, percent inhibition; 330,000 compounds, 0.27% hits; inhibition, % at 25 µM;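 note: growth measured after seven days incubation then overnight dye step; 0% = bacteria only wells and 100% = bacteria with antibiotic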
PriA SSB inh = K. pneumoniae PriA-SSBct interaction inhibition. AID 1272365. inhibition, % at 33 µM. AlphaScreen SSBct-PriA binding, biotinylated peptide. 430,000 compounds, 0.6% hits; in the data active = inhibition mostly above about 37%, no sharp cut-off; inactive = mostly below about 20%;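 note: plate controls were negative control peptide for no effect and reference peptide for full effect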
GFP chromo cs = counter-screen: blocks GFP chromophore formation; shares compounds with RecA splice inh; cell-free GFP chromophore formation, fluorescence; EC50, µM; 2,100 compounds, 83% hits
Rv3671c cf = Rv3671c protease inhibition, confirmation. shares compounds with Rv3671c inh. inhibition, % at 5.96 µM. 140 compounds, 40% hits; in the data active = inhibition above about 38%
* marks the source's active call; other numbers are inactive results; ? = inconclusive; / = no result given. Compounds with a hit are over-represented: about 1.1% of the library has one in this group of screens. Unless noted, the rule behind the calls is not given here.

SMILES | UGM FP inh | RecA splice inh | Rv3671c inh | Mtb bLac sens | PriA SSB inh | Rv3671c cf | others
Cc1nc2ccccn2c1C(=O)NCc1nc(-c2cccn2C)no1 | / | / | / | / | -2 | /
CCCc1cc(=O)oc2cc(C)cc(OC(=O)c3ccco3)c12 | 1 | 1 | 66* | 10 | 7 | 84*
Cc1ccc(S(=O)(=O)N=C2SCCN2CC(=O)c2ccccc2)cc1 | / | / | / | / | -11 | /
CN(NC(=O)c1cccc(Cl)c1)c1nc(-c2ccccc2)nnc1C(F)(F)F | 1 | -9 | -5 | 4 | -4 | /
CC(C)Cn1c(N)c(C(=O)COC(=O)c2ccc(O)cc2)c(=O)n(C)c1=O | -4 | 0 | 60* | 0 | -16 | -13
Cc1cc(C(F)(F)F)nc(CCNC(=O)COc2ccc(Cl)cc2Cl)n1 | / | / | / | / | -12 | /
CSc1nnc(NC(=O)c2nc(S(=O)(=O)Cc3ccccc3)ncc2Cl)s1 | 0 | 72* | 6 | -4 | -9 | / | GFP chromo cs=30*
CCOC(=O)C1CCCN(C(=O)C2c3ccccc3Oc3ccccc32)C1 (stereo unspecified) | 23* | 0 | 60* | -4 | 2 | 10
O=C1CCCC2=C1C(c1ccc(Cl)cc1)C1C(=O)c3ccccc3C1=N2 (stereo unspecified) | 0 | -4 | 40* | 9 | 48 | 3
COc1cc(Nc2ccc(NC(=O)c3ccccc3C(F)(F)F)cc2)nc(C)n1 | / | / | / | / | 8 | /
Nc1nnnn1N=Cc1cccc(Br)c1 | / | / | / | / | -2 | /
O=C(O)c1cccc(Cn2c(Cl)c(C=NNc3ccccc3)sc2=O)c1 | / | / | / | / | 15 | /
Cc1cc(F)ccc1S(=O)(=O)NCC(c1ccccc1Cl)N(C)C (stereo unspecified) | / | / | / | / | -1 | /
O=C(O)c1cccc2c1NC(C(=O)O)C1CC(Sc3ccccc3[N+](=O)[O-])C(Cl)C21 (stereo unspecified) | -1 | / | 50* | -6 | 38 | 24
COc1cnc(NS(=O)(=O)c2ccc(N)cc2)nc1 | -3 | -1 | 85* | -1 | 3 | -6
Cc1ccc(-c2ccc(/C=N/N=C3/NC(=O)C(CC(=O)O)S3)o2)c([N+](=O)[O-])c1 (stereo unspecified) | 2 | 48* | -59 | -3 | / | / | GFP chromo cs=34*
CC(CC(=O)Nc1ccccc1C#N)=NNC(=O)c1ccncc1 | / | / | / | / | -9 | /
Cc1nc2ccc3nc(NC(=O)c4cc5cc([N+](=O)[O-])ccc5s4)sc3c2s1 | / | / | / | / | 1 | /
COc1ccccc1C(=O)N1CCN(CCNC(=O)C(=O)Nc2ccc(Br)c(C)c2)CC1 | 0 | -1 | 3 | 13 | 2 | /
O=C(Nn1c(Cc2ccccc2)nc2ccccc2c1=O)c1c(O)c2cccc3c2n(c1=O)CCC3 | -1 | -2 | 0 | 3 | -15 | /
Cc1ccc2nc(-c3cccs3)oc(=O)c2c1 | -1 | 32* | 52* | 4 | -5 | 63* | GFP chromo cs=>38
Cc1ccnn1CC(=O)NN=Cc1c[nH]c2ccccc12 | / | / | / | / | -8 | /
N#C[C@H]1[C@H](c2ccccc2)[C@](C#N)(C(=O)c2ccccc2)[C@@H]2C=Cc3ccccc3N21 | / | 53* | / | / | / | / | GFP chromo cs=23*
CC1=NN(c2ccccc2)C(=O)/C1=C/c1c(O)n(-c2ccc(F)c(Cl)c2)[nH]c1=O | -2 | 50* | 48* | 2 | / | 15 | GFP chromo cs=32*
O=C(NC1CCN(C(=O)c2cccc([N+](=O)[O-])c2)CC1)c1ccccc1 | 2 | 0 | 144* | 4 | -5 | -4
SMILES | UGM FP inh | RecA splice inh | Rv3671c inh | Mtb bLac sens | PriA SSB inh | Rv3671c cf | others
c1ccc2c(c1)nnn1c3ccccc3nc21 | 2 | -24 | -10 | -2 | / | /
CN(C)[C@@H](CNS(=O)(=O)CCc1ccccc1)c1cccc2ccccc12 | / | / | / | / | -3 | /
CC1CN(c2nc(N3CCOCC3)nc3c2cnn3-c2ccccc2)CC(C)O1 (stereo unspecified) | / | / | / | / | 7 | /
O=C(NN(c1ccccc1)c1ccccc1)c1ccc([N+](=O)[O-])o1 | -2 | 2 | -3 | 59 | 2 | /
CCCNC(=O)c1cc2c3ccccc3n(C)c2s1 | 3 | 0 | -15 | -21 | -5 | /
C#CCn1cc(/C=N/Nc2nc3ccccc3[nH]2)c2ccccc21 | -3 | 15 | 62* | 96 | / | 64*
COc1ccc(CS(=O)(=O)/C(Cl)=C(/Cl)C(=O)Nc2ccc(OC)nc2)cc1 | 2 | 78* | -12 | 60 | -13 | / | GFP chromo cs=9.7*
CCC(C)OC(=O)n1ccc(C(=O)Nc2nccs2)n1 (stereo unspecified) | -5 | -7 | 55* | 5 | -7 | 49*
O=C1N=C(N2C=CC(=C3C=CNC=C3)C=C2)C(=CN=NC(=O)c2ccccc2O)S1 | / | / | / | / | -7 | /
